Results filed as inconclusive are left out. Activity calls are given as the source filed them. The calls were made as follows: active = hit-call score of the fitted dose curve at least 0.9, where 1 is the maximum; inconclusive = response in the unintended direction; inactive = score below 0.9.

System in one test: not listed separately
Nature of the test: TOX21_p53_BLA_p5_viability: Viability Assessment in the Tox21 HCT-116 p53 Agonism Beta-lactamase Assay, Phase 5 (AID 2283600). The method, boiled down:
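Decreased CellTiter-Glo luminescence denotes lost viability. Exposure: 16 h at 37C, 5% CO2, with compounds from DMSO stocks diluted 217-fold in wells of 4000 cells.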
As for `CCCCN1C=CN(C)C1`, the outcome was inactive.
On the same count and under the same terms, the result for `O=C(O)CNCC(=O)O` reads “inactive”.
Still for that read-out and setting: for `C[N+](C)(C)CC[N+]1(C)Cc2c(Cl)c(Cl)c(Cl)c(Cl)c2C1` the value was “inactive”; for `CN(C)CCCNCCC#N`, “inactive”.
With `O=C(CCc1ccc(O)cc1)c1c(O)cc(O)cc1O`, the call was inactive.
Same read-out and setting: the result for `CC(=O)Oc1cc2c(s1)CCN(C(C(=O)C1CC1)c1ccccc1F)C2` (centres undefined) reads “inactive”; that for `CC1CCc2nccnc21` (centres undefined), “inactive”.
`ClC/C=C/CCl`: the result was inactive.
As for `CC[C@@]1(O)C[C@@H]2CN(CCc3c([nH]c4ccccc34)[C@@](C(=O)OC)(c3cc4c(cc3OC)N(C)[C@H]3[C@@](O)(C(=O)OC)[C@H](OC(C)=O)[C@]5(CC)C=CCN6CC[C@]43[C@@H]65)C2)C1`, the compound was called inactive.
Consider `CCC(C)[O-].CCC(C)[O-].CCOC(=O)/C=C(/C)[O-].[Al+3]`, for which the result was inactive.
Turning to `Cc1nc2n(c(=O)c1CCN1CCC(c3noc4cc(F)ccc34)CC1)CCC[C@H]2O`, the call was inactive.
Still for that read-out and setting: for `CN(CCO)CC(O)Cn1cnc2c1c(=O)n(C)c(=O)n2C` (centres undefined) (tested in a mixture with another compound) the value was “inactive”.
Turning to `CCCCCCCCCCCC(=O)N(CC)CC`, the result was inactive.
With `CCOC(=O)[C@H](CCc1ccccc1)N[C@@H](C)C(=O)N1C(=O)N(C)C[C@H]1C(=O)O`, the compound was called inactive.
Still for that read-out and setting: for `C1COC1` the value was “inactive”.
Consider `O=C(O)c1c(Cl)cccc1Cl`, for which the call was inactive.
As for `BrCCCCCBr`, the result was inactive.
`Nc1ncnc2c1ncn2[C@H]1CC[C@@H](CO)O1`: the outcome was inactive.
Same read-out and setting: the result for `O=C(O)CN(CC(=O)O)CC1=CC2C(=CC1=O)Oc1cc(O)c(CN(CC(=O)O)CC(=O)O)cc1C21OC(=O)c2ccccc21` (centres undefined) reads “inactive”; that for `CC(=C(CCOC(=O)C(C)C)SSC(CCOC(=O)C(C)C)=C(C)N(C=O)Cc1cnc(C)nc1N)N(C=O)Cc1cnc(C)nc1N`, “inactive”.
With `Cc1ncc(CO)c(C=O)c1O`, the result was inactive.
On to `O=[N+]([O-])c1ccccc1CCO`, for which the compound was classed as inactive.
With `CCC(C)SSC(C)CC` (centres undefined), the outcome was inactive.
Same read-out and setting: for `CCCC(=O)OC(=O)CCC` the value was “inactive”; for `COc1cc(N)c(Cl)cc1C(=O)NC1CCN(Cc2ccccc2)CC1`, “inactive”.
In the case of `C=CC(=O)OCCCl`, the call was inactive.
The same measure, in the same setting: the result for `CN(C)CC/C=C1/c2ccccc2COc2ccc(CC(=O)O)cc21` reads “inactive”; that for `CS(=O)(=O)OCCCNCCCOS(C)(=O)=O`, “inactive”; that for `COc1ccc(C(=O)CCC(=O)O)c2ccccc12`, “inactive”.

For a further test, the target named is Cellular tumor antigen p53 (Homo sapiens) (UniProt P04637). Briefly: TOX21_p53_BLA_p4_ratio: Tox21 HCT-116 p53 Agonism Beta-lactamase Assay, Ratio, Phase 4 (AID 2283601). In outline: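 Signal is the blue/green (460nm/530nm) ratio of cleaved versus uncleaved CCF4-AM substrate, read after 2 h substrate loading. Cells were HCT116 carrying the p53-responsive beta-lactamase reporter, dosed 16 h at 37C, 5% CO2; CellTiter-Glo measured in parallel.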
Chain of Cellular tumor antigen p53 (Homo sapiens) (P04637 whole entry, looked up): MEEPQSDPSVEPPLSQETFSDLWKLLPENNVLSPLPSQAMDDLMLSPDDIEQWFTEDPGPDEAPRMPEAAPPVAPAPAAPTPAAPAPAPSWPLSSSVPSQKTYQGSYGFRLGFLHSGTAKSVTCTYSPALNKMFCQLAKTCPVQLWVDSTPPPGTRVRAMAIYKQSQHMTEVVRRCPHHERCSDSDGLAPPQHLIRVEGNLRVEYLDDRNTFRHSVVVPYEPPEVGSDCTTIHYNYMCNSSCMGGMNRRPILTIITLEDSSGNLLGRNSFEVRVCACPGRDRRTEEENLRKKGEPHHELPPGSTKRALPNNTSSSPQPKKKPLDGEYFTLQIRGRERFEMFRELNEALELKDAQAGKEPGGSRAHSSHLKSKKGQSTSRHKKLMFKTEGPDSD
Take `C[N+](C)(C)CC[N+]1(C)Cc2c(Cl)c(Cl)c(Cl)c(Cl)c2C1`: the result was inactive.
For `CN(C)CCCNCCC#N`, the outcome was inactive.
For the compound `O=C(CCc1ccc(O)cc1)c1c(O)cc(O)cc1O`, the outcome was inactive.
For the compound `Nc1cc(Cl)c(NC2=NCCN2)c(Cl)c1`, the result was inactive.
In the case of `Cc1nc2n(c(=O)c1CCN1CCC(c3noc4cc(F)ccc34)CC1)CCC[C@H]2O`, the outcome was inactive.
Same read-out and setting: for `O=C(O)c1c(Cl)cccc1Cl` the value was “inactive”; for `BrCCCCCBr`, “inactive”; for `Nc1ncnc2c1ncn2[C@H]1CC[C@@H](CO)O1`, “inactive”.
On to `C[N+]1(CCCCC[N+]2(C)CCCC2)CCCC1`, for which the result was inactive.
On to `CC(=C(CCOC(=O)C(C)C)SSC(CCOC(=O)C(C)C)=C(C)N(C=O)Cc1cnc(C)nc1N)N(C=O)Cc1cnc(C)nc1N`, for which the outcome was inactive.
Regarding `Cc1ncc(CO)c(C=O)c1O`, the result was inactive.
Still for that read-out and setting: for `CCC(C)SSC(C)CC` (centres undefined) the value was “inactive”; for `CCCC(=O)OC(=O)CCC`, “inactive”.
For `CN(C)CC/C=C1/c2ccccc2COc2ccc(CC(=O)O)cc21`, the outcome was inactive.
In the case of `CS(=O)(=O)OCCCNCCCOS(C)(=O)=O`, the result was inactive.

Source of the values: PubChem BioAssay (EPA / NIEHS).
